Results as given in ChEMBL document CHEMBL3988442, “University of Dundee, Small-Polar-MMV Screening Library” (2021).
Among all 48,000 compounds or so, about 13,000 (27%) showed an effect of 50% or more. This is one part of the list.

tested on: Wolbachia pipientis; assay: Anti-Wolbachia Cell-Based Screen; type: functional; set-up: scale not given: in the data most compounds retested in dose-response had high values; conditions: 5 µM

Structure (SMILES) | Percent Effect [%]
O=C(O)C(F)(F)F.O=C(c1ncccn1)N1C[C@H]2CCC[C@@]2(COCc2ccncc2)C1 | 6.096
CC(=O)N1CCCC1c1nc(C)no1 (stereo not given) | 122.1
CCC1CN(Cc2nnc(C3CC3)o2)CCN1CCOC (stereo not given) | -15.54
O=C(NCc1ccccc1OCC1CC1)C1CCOC1 (stereo not given) | -26.71
COc1cccc(C(=O)NCC(O)c2cccs2)c1 (stereo not given) | -0.6339
C=C(C)COc1ccccc1C(=O)N1CCC(C(=O)NCC)C1 (stereo not given) | 83.75
N#Cc1c[nH]c(C(=O)N(Cc2ccc(O)cc2)CC2CC2)c1 | -16.08
CCc1nc(C2CCCN2C(=O)CCCn2cncn2)no1 (stereo not given) | 114.2
CCOCC(O)CN1CCN(C(=O)c2ccccc2F)CC1 (stereo not given) | 82.64
c1ccc(-c2noc3c2CN(CC2CC2)CC3)cc1 | 5.665
Cc1nc(-c2ccccc2C)n(CC(=O)NC(C)C)n1 | -16.1
CCn1nc(C)c(CN2CCC(c3ccc(C(=O)O)cc3)C2)c1C (stereo not given) | -3.844
Cc1cc(C(C)(O)CNC(=O)OC(C)(C)C)c(C)o1 (stereo not given) | 0.294
Cc1noc(C)c1CNC(=O)Nc1ccc(N2CCSCC2)cc1 | 101.4
Cc1cc(CNC2(CO)CCOCC2)ccc1Br | -0.9175
Cc1c[nH]nc1C1CCN(C(=O)C2CCOCC2)C1 (stereo not given) | 146.2
Cc1cnc(N2Cc3nccn3CC(Cn3nc(C)nc3C)C2)nc1 (stereo not given) | 1.951
CCN(CC)c1ccc(NS(=O)(=O)c2cncc(F)c2)cn1 | -6.269
CN(CCOc1ccccc1)C(=O)Nc1cccn(C)c1=O | -7.911
O=c1cc(CN2CCCC2)nc2n1CCCN(S(=O)(=O)C1CC1)C2 | 95.22
COCc1nnc(-c2cccc(C(=O)OC(C)C)c2)o1 | -21.92
CCOc1ccnc(NCc2nc(C)cc(=O)[nH]2)n1 | 1.629
CN(C)CCCNC(=O)c1cc(Br)c2c(c1)OCCO2 | -6.944
CC(C)c1noc(C[S+]([O-])CC(=O)Nc2ccc(F)c(F)c2)n1 (stereo not given) | -5.19
CC(NC(=O)NCCCN(C)C)c1ccc2c(c1)CCC(=O)N2 (stereo not given) | 1.464
FC(F)(F)c1ccc(CN2CCN(Cc3cscn3)CC2)cc1 | -5.816
Cn1cccc1C(=O)N1CCC2(CC1)c1nc[nH]c1CCN2S(C)(=O)=O | -21.07
O=C(NC1CCN(CC2CC2)C1)c1ccc(C(=O)c2cc[nH]c2)cc1 (stereo not given) | 2.424

Structure (SMILES) | Percent Effect [%]
Cc1ncc(C(=O)NCCOc2ccccc2F)c(C)n1 | -10.65
CC(C)c1cc(N2CCSCC2)n2nccc2n1 | -0.2231
CCSc1ncc(-c2cc(C3CCC3)nc(N)c2C#N)cn1 | 87.05
O=C(NCC(O)c1ccc(F)cc1F)c1cccnc1O (stereo not given) | -11.89
CCc1c(C)sc2ncnc(N3CC[C@@H](N4CCOCC4)[C@H](O)C3)c12 | -13.58
Cc1ccc(CN2C[C@H](C(=O)N3CCCCO3)[C@@H]3CCO[C@@H]3C2)o1.O=C(O)C(F)(F)F | -4.524
Cc1nc(C2CCCN(S(C)(=O)=O)C2)sc1Br (stereo not given) | 114.6
COc1cccc(CN2CCN(CC(C)C)C(=O)C2C)c1O (stereo not given) | -13.51
CCn1cc(S(=O)(=O)N2CCCC3(CC=CNC3=O)C2)cn1 (stereo not given) | 97.1
CC(C)N(C)C(=O)C1=NOC2(CCN(C(=O)c3ccc(Cl)cc3)C2)C1 (stereo not given) | -15.34
CCC(c1nc(C(C)C)nn1-c1ccccn1)n1cccn1 (stereo not given) | 8.011
Cc1cccc(Cn2nc(C3CCNCC3)n(-c3ccccc3)c2=O)c1 | 2.339
CC(C)NC(=O)N1CCn2c(nnc2C2CCCN2)C1 (stereo not given) | 102.1
CC(C)c1nccn1C1CCCN(C(=O)c2cnn(C)c2C2CC2)C1 (stereo not given) | -1.568
CCOc1ncccc1NC(=O)c1cc2c(s1)CCC2 | -11.29
CCCSCC(=O)N1C[C@@H]2CC[C@H](C1)N(Cc1ccccn1)C2=O | 6.181
Cn1ccnc1CCNC(=O)C1CCCN(Cc2cccc(F)c2)C1 (stereo not given) | -2.372
Cc1cccc(C(C(=O)NC(C)(C)CN2CCOCC2)N(C)C)c1 (stereo not given) | 112.8
CCCn1ncc(C(=O)NCCc2[nH]nc3c2CCCC3)c1C | 17.81
Cc1nnc(N2C[C@@H](Oc3ccccn3)[C@H]3OCCC[C@H]32)s1.O=C(O)C(F)(F)F.O=C(O)C(F)(F)F | -5.034
CC(=O)c1ccc(NC(=O)c2ccc3c(c2)C2(CCCCC2)CN3)cc1.O=C(O)C(F)(F)F | 13.81
CNCc1cc(F)ccc1Oc1ccc(F)cc1F | 116
O=C(c1ccc[nH]1)N1CCCC2(CCN(c3ccsc3)C2=O)C1 (stereo not given) | -3.1
Cc1cccc(CN2CCN(C(=O)c3cc(Cl)c[nH]c3=O)CC2)c1 | -10.72
CC(C)(C)c1nnc(CN2CCN(C(=O)CC3CCCCC3)CC2)o1 | -4.944
CS(=O)(=O)N1CCC2(CCCN(c3ncc(F)cn3)C2)C1 (stereo not given) | 6.577
O=c1c(-c2ccnc(NC3CCOCC3)n2)cnc2sc(Cl)cn12 | -8.128
